Measurements as given in PubChem BioAssay (EPA / NIEHS).
Records with an inconclusive call do not appear. Activity calls are given as the source filed them. The calls were made as follows, unless noted: active = hit-call score of the fitted dose curve at least 0.9, where 1 is the maximum; inactive = score below 0.9.

Key:
[1] = ATG_TCF_b_cat_CIS: Attagene CIS-FACTORIAL HepG2 Assay for human T-Cell-Factor with beta-catenin (TCF/b-cat) (AID 2282965); details: HepG2 TCF/beta-catenin cis-reporter transcription, actives raise or lower the signal
In short: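 Endogenous TCF/LEF activity read as reporter transcript level via RT-PCR and capillary electrophoresis fluorescence in transfected HepG2, 24 h exposure; gain or loss of signal fitted against DMSO controls.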

[2] = ATG_TAL_CIS: Attagene CIS-FACTORIAL HepG2 Assay for human TAL Basal Promoter (AID 2282966); details: HepG2 Attagene cis-factorial TAL promoter reporter; actives raise or lower the signal;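 also: background control endpoint measuring basal TAL promoter reporter mRNA not a specific factor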
In short: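 Fluorescence of labelled reporter cDNA fragments, resolved by capillary electrophoresis, gave the readout. Human HepG2 liver cells carried transiently transfected cis-element reporter units and were treated for 24 hours; activity was fitted bidirectionally against DMSO.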

[3] = ATG_TGFb_CIS: Attagene CIS-FACTORIAL HepG2 Assay for human Transforming Growth Factor (TGF) (AID 2282967); details: HepG2 Attagene CIS TGFb reporter, mRNA transcription; actives raise or lower the signal
In short: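 Cells were dosed for 24 hours, after which total RNA was reverse-transcribed and reporter sequences amplified, labeled and sized by capillary electrophoresis. Activity was fitted in both directions against DMSO.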

[4] = ATG_VDRE_CIS: Attagene CIS-FACTORIAL HepG2 Assay for human Vitamin D Receptor Element (VDRE) (AID 2282968); details: HepG2 VDRE cis-reporter transcription, actives raise or lower the signal
In short: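 Reporter mRNA induction, quantified by capillary electrophoresis of fluorescently labelled RT-PCR products, was read 24 h after dosing HepG2 cells carrying transiently transfected cis-regulated reporter units; gain or loss relative to DMSO.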

[5] = target: Estrogen receptor (Homo sapiens) (UniProt P03372); experiment: ATG_ERa_TRANS: Attagene TRANS-FACTORIAL HepG2 Assay for human Estrogen Receptor alpha (ERa) (AID 2282970; active = hit-call score of the fitted dose curve at least 0.9, where 1 is the maximum); details: HepG2 Attagene TRANS ERa GAL4 reporter, mRNA
In short: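 Human liver HepG2, transient transfection of multiple GAL4-UAS reporter units; TRANS format (exogenous NR-Gal4 chimera). 24 h dosing. Readout: reporter mRNA, RT-PCR, 6-FAM primer extension, HpaI digest, capillary electrophoresis. Positive direction vs DMSO.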

[6] = target: Steroid hormone receptor ERR1 (Homo sapiens) (UniProt P11474); experiment: ATG_ERRa_TRANS: Attagene TRANS-FACTORIAL HepG2 Assay for human Estrogen-Related Receptor alpha (ERRa) (AID 2282971; active = hit-call score of the fitted dose curve at least 0.9, where 1 is the maximum); details: HepG2 Attagene TRANS reporter, ERRa transactivation
In short: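 Reporter transcript induction was quantified by RT-PCR and capillary electrophoresis of FAM-labelled, HpaI-cut products after 24 h treatment of HepG2 cells carrying transiently transfected GAL4-UAS reporter units and an exogenous ERRa-Gal4 fusion; activity scored as increase over DMSO.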

[7] = target: X-box-binding protein 1 (Homo sapiens) (UniProt P17861); experiment: ATG_Xbp1_CIS: Attagene CIS-FACTORIAL HepG2 Assay for human X-box Binding Protein 1 (XBP1) (AID 2282972); details: HepG2 XBP1 cis-element reporter, Attagene multiplex; actives raise or lower the signal
In short: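 After a 24-hour chemical exposure of HepG2 cells carrying cis-regulated reporters, reporter mRNA levels are assessed. Quantification uses RT-PCR, 6-FAM labelling and capillary electrophoresis. Gain- or loss-of-signal is fitted against DMSO.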

[8] = ATG_M_19_TRANS: Attagene TRANS-FACTORIAL HepG2 Assay for M19 Transcription Factor (Internal Marker) (AID 2282974; active = hit-call score of the fitted dose curve at least 0.9, where 1 is the maximum); details: HepG2 Attagene TRANS-FACTORIAL M19 internal marker reporter
In short: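 HepG2 cells transiently transfected with multiple GAL4-UAS reporter transcription units were exposed to chemicals for 24 h. Reporter mRNA was read by RT-PCR, 6-FAM primer extension, HpaI digestion and capillary electrophoresis; gain of signal fitted relative to DMSO.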

[9] = ATG_GAL4_TRANS: Attagene TRANS-FACTORIAL HepG2 Assay for GAL4 (Internal Marker) (AID 2282976; active = hit-call score of the fitted dose curve at least 0.9, where 1 is the maximum); details: HepG2 Attagene TRANS GAL4 internal marker reporter
In short: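 First, HepG2 cells were transfected with reporter units under GAL4-UAS control. Next, they were treated with chemical for 24 h. Finally, RNA was reverse-transcribed, PCR-amplified, FAM-labelled and resolved by capillary electrophoresis, with induction scored against DMSO.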

[10] = target: Estrogen-related receptor gamma (Homo sapiens) (UniProt P62508); experiment: ATG_ERRg_TRANS: Attagene TRANS-FACTORIAL HepG2 Assay for human Estrogen-Related Receptor gamma (ERRg) (AID 2282977; active = hit-call score of the fitted dose curve at least 0.9, where 1 is the maximum;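 also: hits increase reporter signal over DMSO so potencies reflect activators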); details: HepG2 Attagene TRANS reporter, ERRg transactivation
In short: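 Transfect HepG2 with multiple GAL4-UAS reporter transcription units; dose chemicals 24 h; isolate RNA, reverse-transcribe with oligo(dT), PCR-amplify, label with 6-FAM, digest with HpaI; size fragments by capillary electrophoresis. DMSO serves as negative control.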

[11] = target: Oxysterols receptor LXR-beta (Homo sapiens) (UniProt P55055); experiment: ATG_LXRb_TRANS: Attagene TRANS-FACTORIAL HepG2 Assay for human Liver X Receptor beta (LXRb) (AID 2282981; active = hit-call score of the fitted dose curve at least 0.9, where 1 is the maximum); details: HepG2 Attagene TRANS GAL4-LXRb reporter, mRNA
In short: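 Transient transfection HepG2 (multiplexed RTUs, GAL4-UAS); NR-Gal4 chimera; 24 h exposure; RNA → RT-PCR → 6-FAM primer extension → HpaI → CE; increase vs DMSO.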

[12] = ATG_M_06_TRANS: Attagene TRANS-FACTORIAL HepG2 Assay for M06 Transcription Factor (Internal Marker) (AID 2282983; active = hit-call score of the fitted dose curve at least 0.9, where 1 is the maximum); details: HepG2 Attagene TRANS M06 internal marker reporter
In short: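 Transfect HepG2 with MRTUs → dose compounds 24 h → isolate RNA, oligo(dT) RT → PCR with reporter primers → 6-FAM primer extension → HpaI digest → CE fragment analysis. Positive direction vs DMSO.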

[13] = target: Transcriptional activator Myb (Homo sapiens) (UniProt P10242); experiment: ATG_Myb_CIS: Attagene CIS-FACTORIAL HepG2 Assay for human Myeloblastosis (Myb) Proto-Oncogene Transcription Factor (AID 2282986); details: HepG2 Attagene CIS-FACTORIAL Myb reporter transcription; actives raise or lower the signal
In short: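 HepG2 cells were transiently transfected with cis-regulated multiple reporter transcription units reflecting endogenous Myb activity, then exposed to compound for 24 hours. Reporter mRNA was measured by RT-PCR with capillary electrophoresis; bidirectional fitting versus DMSO baseline.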

[14] = target: Glucocorticoid receptor (Homo sapiens) (UniProt P04150); experiment: ATG_GR_TRANS: Attagene TRANS-FACTORIAL HepG2 Assay for human Glucocorticoid Receptor (GR) (AID 2282978; active = hit-call score of the fitted dose curve at least 0.9, where 1 is the maximum;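 also: activators score as hits since higher reporter transcript over DMSO is fitted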); details: HepG2 Attagene TRANS GR reporter, mRNA transcription
In short: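 HepG2 cells transiently transfected with multiplexed reporter units in which chimeric NR-GAL4 proteins drive GAL4-UAS reporters; 24 h compound exposure. Reporter mRNA measured by RT-PCR, 6-FAM labelling, HpaI digestion and capillary electrophoresis; gain-of-signal fitted versus DMSO.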

[15] = target: Oxysterols receptor LXR-alpha (Homo sapiens) (UniProt Q13133); experiment: ATG_LXRa_TRANS: Attagene TRANS-FACTORIAL HepG2 Assay for human Liver X Receptor alpha (LXRa) (AID 2282980; active = hit-call score of the fitted dose curve at least 0.9, where 1 is the maximum); details: HepG2 Attagene TRANS reporter, LXRa transactivation
In short: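 Transfect HepG2 with GAL4-UAS multiplex reporter constructs (TRANS format, chimeric receptor-GAL4); treat 24 h; extract RNA, reverse-transcribe, PCR-amplify, FAM-label, HpaI-digest; resolve fragments by capillary electrophoresis. Upward response vs DMSO.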

[16] = target: Hepatocyte nuclear factor 4-alpha (Homo sapiens) (UniProt P41235); experiment: ATG_HNF4a_TRANS: Attagene TRANS-FACTORIAL HepG2 Assay for human Hepatocyte Nuclear Factor 4 alpha (HNF4a) (AID 2282982; active = hit-call score of the fitted dose curve at least 0.9, where 1 is the maximum); details: HepG2 HNF4a transactivation reporter, mRNA readout
In short: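 Readout is fluorescent reporter-transcript fragments resolved by capillary electrophoresis after RT-PCR from HepG2 cells dosed for 24 h. Cells carried transfected GAL4-UAS reporter constructs measuring exogenous NR-GAL4 chimera activity; DMSO served as baseline.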

[17] = ATG_M_32_TRANS: Attagene TRANS-FACTORIAL HepG2 Assay for M32 Transcription Factor (Internal Marker) (AID 2282984; active = hit-call score of the fitted dose curve at least 0.9, where 1 is the maximum;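 also: transcript level of a background control reporter unit measured by RT-PCR and capillary electrophoresis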); details: HepG2 Attagene TRANS M32 internal marker reporter
In short: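 Measures reporter mRNA induction in human HepG2 liver cells after 24 h chemical treatment. Transcripts from transiently transfected GAL4-UAS reporter units are amplified, fluorescently labelled and sized by capillary electrophoresis; gain of signal relative to DMSO.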

[18] = target: Nuclear receptor subfamily 4 group A member 2 (Homo sapiens) (UniProt P43354); experiment: ATG_NURR1_TRANS: Attagene TRANS-FACTORIAL HepG2 Assay for human Nuclear Receptor Related Protein 1 (NURR1) (AID 2282985; active = hit-call score of the fitted dose curve at least 0.9, where 1 is the maximum); details: HepG2 Attagene TRANS reporter, mRNA readout
In short: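 Transient transfection of HepG2, human liver cells, with multiple GAL4-UAS reporter transcription units. Cells dosed 24 h, RNA isolated, reverse-transcribed, PCR-amplified, FAM-labelled, HpaI-digested, sized by capillary electrophoresis. DMSO served as negative control.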

[19] = target: Nuclear receptor subfamily 1 group I member 3 (Homo sapiens) (UniProt Q14994); experiment: ATG_CAR_TRANS: Attagene TRANS-FACTORIAL HepG2 Assay for human Constitutive Androstane Receptor (CAR) (AID 2282969; active = hit-call score of the fitted dose curve at least 0.9, where 1 is the maximum;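 also: activators raise reporter mRNA above DMSO so AC50 marks induction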); details: HepG2 Attagene TRANS-FACTORIAL CAR reporter
In short: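 Readout is reporter mRNA induction, quantified by fluorescent primer extension and capillary electrophoresis after RT-PCR. Cells were HepG2 transiently carrying chimeric NR-Gal4 constructs with GAL4-UAS reporters, treated for 24 h; activity scored upward from DMSO.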

Measured: AC50

Sequence of Steroid hormone receptor ERR1 (Homo sapiens) (P11474 whole entry, looked up, the tested form may be a part): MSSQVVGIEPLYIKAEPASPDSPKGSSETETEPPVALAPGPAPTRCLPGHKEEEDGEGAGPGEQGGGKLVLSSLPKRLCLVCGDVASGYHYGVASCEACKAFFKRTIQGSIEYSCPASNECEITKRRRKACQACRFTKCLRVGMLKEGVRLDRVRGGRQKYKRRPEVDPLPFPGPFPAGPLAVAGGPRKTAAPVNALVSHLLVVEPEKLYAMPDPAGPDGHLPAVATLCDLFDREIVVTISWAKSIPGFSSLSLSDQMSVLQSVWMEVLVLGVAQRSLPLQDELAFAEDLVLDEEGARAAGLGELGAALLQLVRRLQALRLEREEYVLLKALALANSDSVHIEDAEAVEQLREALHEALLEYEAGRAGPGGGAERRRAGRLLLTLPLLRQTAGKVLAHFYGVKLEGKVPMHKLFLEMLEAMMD
Sequence of Nuclear receptor subfamily 4 group A member 2 (Homo sapiens) (P43354 whole entry, looked up, the tested form may be a part): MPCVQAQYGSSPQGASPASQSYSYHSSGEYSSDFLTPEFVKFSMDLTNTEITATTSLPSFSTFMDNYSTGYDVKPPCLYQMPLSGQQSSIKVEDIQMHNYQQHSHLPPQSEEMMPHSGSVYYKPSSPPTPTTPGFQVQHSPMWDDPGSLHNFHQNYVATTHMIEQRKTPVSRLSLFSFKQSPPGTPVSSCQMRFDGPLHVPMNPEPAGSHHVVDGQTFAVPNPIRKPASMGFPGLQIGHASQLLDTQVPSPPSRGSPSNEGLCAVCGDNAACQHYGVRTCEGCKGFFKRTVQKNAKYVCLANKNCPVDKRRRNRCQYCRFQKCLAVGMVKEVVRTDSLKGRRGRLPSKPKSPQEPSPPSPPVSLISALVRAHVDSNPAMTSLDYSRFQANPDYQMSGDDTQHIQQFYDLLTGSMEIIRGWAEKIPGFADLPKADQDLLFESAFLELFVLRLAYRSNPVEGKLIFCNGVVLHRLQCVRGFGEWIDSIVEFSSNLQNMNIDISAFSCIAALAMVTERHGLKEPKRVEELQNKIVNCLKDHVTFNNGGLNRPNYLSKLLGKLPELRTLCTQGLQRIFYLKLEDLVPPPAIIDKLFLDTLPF
Sequence of Transcriptional activator Myb (Homo sapiens) (P10242 whole entry, looked up): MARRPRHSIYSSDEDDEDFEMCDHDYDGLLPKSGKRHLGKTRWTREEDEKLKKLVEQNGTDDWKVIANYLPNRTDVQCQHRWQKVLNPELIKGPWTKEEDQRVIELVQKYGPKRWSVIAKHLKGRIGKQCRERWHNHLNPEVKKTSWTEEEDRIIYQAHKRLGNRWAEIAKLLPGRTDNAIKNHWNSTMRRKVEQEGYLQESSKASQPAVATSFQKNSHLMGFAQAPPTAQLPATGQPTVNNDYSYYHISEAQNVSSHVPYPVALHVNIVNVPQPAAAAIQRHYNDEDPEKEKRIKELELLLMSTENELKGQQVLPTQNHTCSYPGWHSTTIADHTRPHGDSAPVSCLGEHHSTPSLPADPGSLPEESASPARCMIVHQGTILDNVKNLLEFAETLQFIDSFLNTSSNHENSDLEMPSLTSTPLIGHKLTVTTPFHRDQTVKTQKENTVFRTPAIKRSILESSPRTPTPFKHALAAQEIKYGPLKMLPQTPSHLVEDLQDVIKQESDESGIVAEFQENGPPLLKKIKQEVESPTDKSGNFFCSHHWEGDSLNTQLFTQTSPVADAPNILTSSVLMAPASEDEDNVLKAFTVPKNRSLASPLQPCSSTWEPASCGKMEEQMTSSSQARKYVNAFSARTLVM
Sequence of Oxysterols receptor LXR-beta (Homo sapiens) (P55055 whole entry, looked up, the tested form may be a part): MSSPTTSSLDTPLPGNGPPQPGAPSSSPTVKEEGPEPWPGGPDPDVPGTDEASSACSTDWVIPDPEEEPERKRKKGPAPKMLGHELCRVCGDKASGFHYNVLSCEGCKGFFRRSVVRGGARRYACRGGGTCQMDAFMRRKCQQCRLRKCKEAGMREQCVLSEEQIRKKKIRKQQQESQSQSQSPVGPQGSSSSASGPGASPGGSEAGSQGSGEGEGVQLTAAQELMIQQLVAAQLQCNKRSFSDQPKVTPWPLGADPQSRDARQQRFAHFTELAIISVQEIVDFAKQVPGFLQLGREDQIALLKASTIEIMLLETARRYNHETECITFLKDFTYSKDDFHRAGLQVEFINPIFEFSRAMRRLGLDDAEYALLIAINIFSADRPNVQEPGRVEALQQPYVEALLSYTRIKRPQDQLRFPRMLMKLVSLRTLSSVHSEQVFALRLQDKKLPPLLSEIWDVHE
Sequence of Estrogen receptor (Homo sapiens) (P03372 whole entry, looked up, the tested form may be a part): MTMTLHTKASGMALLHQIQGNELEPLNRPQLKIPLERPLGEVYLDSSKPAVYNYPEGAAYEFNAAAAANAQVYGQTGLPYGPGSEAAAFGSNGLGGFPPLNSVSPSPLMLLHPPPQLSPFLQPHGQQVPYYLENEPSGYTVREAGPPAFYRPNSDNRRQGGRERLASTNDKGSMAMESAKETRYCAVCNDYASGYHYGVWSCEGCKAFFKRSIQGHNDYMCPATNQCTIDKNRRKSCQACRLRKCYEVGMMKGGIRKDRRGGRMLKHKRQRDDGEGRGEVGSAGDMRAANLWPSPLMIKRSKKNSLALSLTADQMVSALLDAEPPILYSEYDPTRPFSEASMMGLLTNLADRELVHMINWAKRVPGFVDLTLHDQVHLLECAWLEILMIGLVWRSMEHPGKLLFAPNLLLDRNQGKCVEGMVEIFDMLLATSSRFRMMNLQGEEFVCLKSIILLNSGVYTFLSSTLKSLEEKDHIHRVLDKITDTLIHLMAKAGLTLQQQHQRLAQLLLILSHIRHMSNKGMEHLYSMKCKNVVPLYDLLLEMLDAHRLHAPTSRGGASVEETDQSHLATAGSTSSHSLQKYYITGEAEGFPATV
Sequence of X-box-binding protein 1 (Homo sapiens) (P17861 whole entry, looked up): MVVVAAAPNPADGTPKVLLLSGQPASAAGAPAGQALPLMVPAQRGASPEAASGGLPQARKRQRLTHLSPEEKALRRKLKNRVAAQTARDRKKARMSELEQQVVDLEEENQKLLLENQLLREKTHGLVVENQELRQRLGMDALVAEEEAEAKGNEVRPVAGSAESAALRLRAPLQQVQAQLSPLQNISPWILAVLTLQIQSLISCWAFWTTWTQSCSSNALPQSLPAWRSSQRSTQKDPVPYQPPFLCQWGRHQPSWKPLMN
Sequence of Hepatocyte nuclear factor 4-alpha (Homo sapiens) (P41235 whole entry, looked up, the tested form may be a part): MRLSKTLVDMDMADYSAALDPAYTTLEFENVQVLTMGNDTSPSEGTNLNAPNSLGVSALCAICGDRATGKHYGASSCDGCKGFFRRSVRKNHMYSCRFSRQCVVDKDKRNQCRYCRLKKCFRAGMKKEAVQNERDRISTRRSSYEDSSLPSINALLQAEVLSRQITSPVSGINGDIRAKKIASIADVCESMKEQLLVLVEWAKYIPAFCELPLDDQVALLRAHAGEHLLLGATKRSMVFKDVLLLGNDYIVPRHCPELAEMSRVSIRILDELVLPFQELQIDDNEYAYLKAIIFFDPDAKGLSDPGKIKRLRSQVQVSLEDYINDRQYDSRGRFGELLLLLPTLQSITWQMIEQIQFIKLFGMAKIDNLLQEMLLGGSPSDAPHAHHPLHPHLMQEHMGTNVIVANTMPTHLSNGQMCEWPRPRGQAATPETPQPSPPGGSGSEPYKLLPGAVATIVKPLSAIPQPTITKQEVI
Sequence of Glucocorticoid receptor (Homo sapiens) (P04150 whole entry, looked up, the tested form may be a part): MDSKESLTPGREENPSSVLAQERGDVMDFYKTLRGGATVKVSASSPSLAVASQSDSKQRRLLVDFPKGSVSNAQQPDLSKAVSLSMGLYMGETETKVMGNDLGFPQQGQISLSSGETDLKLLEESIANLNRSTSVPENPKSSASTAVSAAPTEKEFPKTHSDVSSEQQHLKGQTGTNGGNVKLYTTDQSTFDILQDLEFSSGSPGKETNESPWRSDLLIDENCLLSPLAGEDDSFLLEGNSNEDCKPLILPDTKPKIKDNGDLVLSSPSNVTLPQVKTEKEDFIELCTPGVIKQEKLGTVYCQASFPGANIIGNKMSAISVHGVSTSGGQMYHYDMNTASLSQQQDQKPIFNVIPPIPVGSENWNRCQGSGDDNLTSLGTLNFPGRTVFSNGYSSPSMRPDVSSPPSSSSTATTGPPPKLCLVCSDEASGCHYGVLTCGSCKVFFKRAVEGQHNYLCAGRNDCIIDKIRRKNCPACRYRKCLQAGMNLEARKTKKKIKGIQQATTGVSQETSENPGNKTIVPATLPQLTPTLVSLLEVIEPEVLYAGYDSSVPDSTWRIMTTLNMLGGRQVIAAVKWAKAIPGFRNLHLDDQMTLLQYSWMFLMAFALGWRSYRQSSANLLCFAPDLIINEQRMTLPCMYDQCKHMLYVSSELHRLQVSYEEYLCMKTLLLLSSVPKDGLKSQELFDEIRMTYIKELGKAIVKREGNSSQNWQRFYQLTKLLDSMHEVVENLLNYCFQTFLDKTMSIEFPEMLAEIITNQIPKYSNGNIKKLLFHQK
Sequence of Oxysterols receptor LXR-alpha (Homo sapiens) (Q13133 whole entry, looked up, the tested form may be a part): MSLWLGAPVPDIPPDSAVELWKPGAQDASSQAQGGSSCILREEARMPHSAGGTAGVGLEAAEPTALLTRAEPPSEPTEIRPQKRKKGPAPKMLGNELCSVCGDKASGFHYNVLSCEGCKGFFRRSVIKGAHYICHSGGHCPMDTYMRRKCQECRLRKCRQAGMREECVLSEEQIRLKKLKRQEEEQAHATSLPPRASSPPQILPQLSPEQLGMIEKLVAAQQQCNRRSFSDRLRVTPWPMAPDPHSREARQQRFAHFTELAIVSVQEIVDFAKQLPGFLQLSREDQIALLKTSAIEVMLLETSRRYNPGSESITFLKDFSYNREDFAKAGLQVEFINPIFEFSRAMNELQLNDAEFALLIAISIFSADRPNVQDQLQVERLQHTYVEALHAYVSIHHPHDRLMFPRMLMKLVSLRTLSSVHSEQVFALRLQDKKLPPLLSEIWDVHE

CCC(C)(C)C1CCC(=O)CC1
active: [5] 28.2 µM
not listed: [14] | [15] | [16] | [17] | [18] | [19]
inactive: all other assays above

CCCc1ccc(N)cc1
inactive: [1] | [2] | [3] | [4] | [5] | [7] | [8] | [9] | [13]

CC(O)CN (stereo unspecified)
not listed: [9] | [10] | [12] | [19]
inactive: all other assays above

CN(C)C(=O)Nc1ccccc1
not listed: [6] | [9] | [10] | [12] | [14] | [15] | [17] | [19]
inactive: all other assays above

C=C(C)C(=O)OCCC(C)OC(=O)C(=C)C (stereo unspecified)
not listed: [9] | [10] | [11] | [12] | [15] | [18] | [19]
inactive: all other assays above

CC(=O)CCC=C(C)CCC=C(C)C
active: [4] 7.02 µM
inactive: [1] | [2] | [3] | [19] | [7] | [16] | [12] | [17] | [18] | [13]
